Assay outcomes as filed in PubChem.
Rac1 wt GTP bind – wildtype Rac1 GTP binding modulators, primary screen, biochemical, GST-Rac1 beads, flow cytometry, multiplex. fluorescent GTP binding; actives lie on both sides; 0 = cold GTP competed, 100 = untreated. GTP binding activity (% of control), % at 10 µM. 0.27% of 190,000 active. AID 757, 2007;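 active = GTP binding activity at least 20 points away from the 100% control level, either lower or higher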
Cdc42 wt – modulators of GTP binding to wildtype Cdc42, primary screen, biochemical, multiplex bead flow cytometry, Bodipy-GTP; Cell division control protein 42 homolog (Homo sapiens), P60953; GST-Cdc42 beads; actives lie on both sides; percent activity (GTP binding), % at 10 µM; 0.2% of 190,000 active; AID 761, 2007;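 active = percent activity GTP binding at least 20 points away from the 100% baseline, either down as inhibitor or up as activator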;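 note: median bead fluorescence of bound Bodipy-FL-GTP at 100 nM; 0% = excess unlabeled GTP control and 100% = no compound control; below 100% means less GTP binding so inhibitor and above means activator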
Target sequence (P60953 whole entry, looked up): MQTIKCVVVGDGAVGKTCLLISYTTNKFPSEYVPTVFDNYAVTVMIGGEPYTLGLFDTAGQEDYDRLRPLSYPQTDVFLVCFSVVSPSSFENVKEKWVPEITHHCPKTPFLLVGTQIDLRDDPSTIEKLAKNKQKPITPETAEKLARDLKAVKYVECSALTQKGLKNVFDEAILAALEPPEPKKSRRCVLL
Rab7 wt modul – modulators of GTP binding to Rab7, primary screen, biochemical, wildtype, multiplex bead flow cytometry; GTP binding activity (percent of control), % at 10 µM; GST-Rab7 beads, fluorescent GTP binding; actives lie on both sides; untreated = 100%, excess cold GTP = 0%; 0.055% of 190,000 active; Rab7 GTPase wild type (dog), Bodipy-FL-GTP binding; AID 758, 2007;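 active = fluorescent GTP binding to Rab7 beads changed by at least 20 points from the 100% baseline, either direction, mostly lower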;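 note: median green fluorescence of bound Bodipy-FL-GTP per Rab7 bead population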
Rab2 wt GTP – modulators of GTP binding to Rab2A wildtype, primary screen, biochemical, dog, bead-based flow cytometry, multiplex | Ras-related protein Rab-2A (Canis lupus familiaris), P61105 | GST-Rab2 wt beads, Bodipy-GTP binding | GTP binding activity, % at 10 µM | 0.19% of 190,000 active | AID 760, 2007;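 active = GTP binding activity at least 20 points away from 100%, either lowered or raised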;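 note: 0% = beads with excess unlabeled GTP and 100% = no-compound control corrected for plate trend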
HRas wt GTP – modulators of GTP binding to HRas wildtype, primary screen, biochemical, bead-based flow cytometry, multiplex. GTP binding activity, % at 10 µM. 0.14% of 190,000 active. GTPase HRas (Homo sapiens), P01112. GST-Ras wt beads, Bodipy-FL-GTP binding; actives lie on both sides;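 active = GTP binding activity at least 20% away from the 100% baseline, either lowered as inhibitor or raised as activator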;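 note: 0% = unlabeled GTP competition control and 100% = no-compound control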
Target sequence (P01112 whole entry, looked up): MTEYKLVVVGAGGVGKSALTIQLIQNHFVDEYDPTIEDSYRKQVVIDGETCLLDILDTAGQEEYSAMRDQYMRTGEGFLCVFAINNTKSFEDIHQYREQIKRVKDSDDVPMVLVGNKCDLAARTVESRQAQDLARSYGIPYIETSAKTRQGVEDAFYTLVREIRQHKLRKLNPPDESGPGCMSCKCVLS
Rac1 act GTP bind – GTP binding modulators of activated mutant Rac1, primary screen, biochemical, bead-based flow cytometry, multiplex, fluorescent GTP; Ras-related C3 botulinum toxin substrate 1 (Homo sapiens), P63000; GST-Rac1 activated beads; actives lie on both sides; 100% means binding = to untreated wells; percent activity (GTP binding), % at 10 µM; 0.11% of 190,000 active;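 active = GTP binding at least 20 percentage points away from the 100% baseline, in either direction, so actives lie on both sides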
An asterisk follows results filed as active; [ ] = dose if it differs, or a comment. In the library only some 0.38% were active in any assay of this set; here they are far more common.

SMILES	Rac1 wt GTP bind	Cdc42 wt	Rab7 wt modul	Rab2 wt GTP	HRas wt GTP	Rac1 act GTP bind
COc1ccc(-c2cc(C#N)nc(N3CCN(C)CC3)n2)cc1	107.0	102.0	98.0	103.0	101.0	101.0
O=C(Nc1cccc(S(=O)(=O)N2CCCC2)c1)c1ccc2c(c1)OCO2	90.0	99.0	92.0	90.0	92.0	94.0
O=C(Cn1cnc([N+](=O)[O-])c1)NC1CCCC1	103.0	103.0	93.0	98.0	97.0	99.0
Cc1cc(C)c(C#N)c(SCc2ccccc2)n1	104.0	100.0	96.0	101.0	99.0	98.0
Cc1c(NC(=O)CCN2C(=O)c3ccccc3C2=O)c(=O)n(-c2ccccc2)n1C	78.0*	81.0	95.0	88.0	86.0	84.0
Cc1ccccc1OCCn1cc(C(=O)O)c2ccccc21	151.0*[activator]	123.0*[activator]	122.0*[activator]	126.0*[activator]	124.0*[activator]	128.0*[activator]
O=C(CSc1ccc2nnc(-c3ccncc3)n2n1)Nc1nccs1	71.0*	79.0*	86.0	80.0	83.0	86.0
Cc1ccc([N+](=O)[O-])cc1S(=O)(=O)n1ccnc1C	100.0	98.0	97.0	98.0	97.0	94.0
COc1cccc(CNS(=O)(=O)/C=C/c2ccc3c(c2)OCO3)c1	96.0	97.0	93.0	93.0	97.0	93.0
NS(=O)(=O)c1ccc(Nc2nc(-c3ccc(O)cc3O)cs2)cc1	78.0*	77.0*	87.0	77.0*	78.0*	86.0
COc1cccc(NC(=O)N2CCN(c3nnnn3-c3ccccc3)CC2)c1	98.0	97.0	100.0	98.0	100.0	94.0
Cc1ncc(CN2CCC(CO)(Cc3ccccc3)CC2)s1	98.0	97.0	98.0	98.0	98.0	95.0
CCN(CC)S(=O)(=O)c1cnccc1N1CCN(c2cccc(Cl)c2)CC1	103.0	104.0	104.0	102.0	104.0	103.0
Cc1c(C(=O)N/N=C/c2ccc(O)c(Br)c2)sc(N)c1C#N	76.0*	89.0	93.0	79.0*	80.0	92.0
Cc1cc(C)n2nc(C(=O)N3CCCC(CNS(=O)(=O)c4cccs4)C3)cc2n1 (stereo unspecified)	28.0*	34.0*	22.0*	33.0*	35.0*	31.0*
Cn1c(SCc2cccc([N+](=O)[O-])c2)nc2c(c1=O)SCC2	96.0	94.0	100.0	95.0	96.0	93.0
C(=N\N(Cc1ccccc1)c1ccccc1)/c1cccnc1	101.0	100.0	100.0	98.0	99.0	99.0
COc1ccc(-c2c(C)[nH]n3c(=O)c(Cc4ccccc4)c(C)nc23)cc1	87.0	95.0	93.0	77.0*	81.0	93.0
COc1ccc(-c2cnc[nH]2)cc1	99.0	97.0	100.0	96.0	97.0	95.0
COc1c(C)cc(Br)cc1C(=O)O	120.0*[activator]	116.0	102.0	112.0	111.0	101.0
COc1ccc(-c2cc(C#N)nc(N3CCNCC3)n2)cc1	131.0*[activator]	131.0*[activator]	113.0	127.0*[activator]	125.0*[activator]	131.0*[activator]
Cc1cc(C)n(Cc2cc(C(=O)O)c3ccccc3n2)n1	103.0	100.0	106.0	100.0	99.0	95.0
COc1cc(/C=C2/SC(N)=NC2=O)ccc1Oc1ccc([N+](=O)[O-])cc1[N+](=O)[O-]	94.0	91.0	96.0	91.0	94.0	91.0
C=CCNC(=O)C(=O)NCCOc1ccccc1Cl	106.0	101.0	98.0	101.0	104.0	100.0
Nc1c(C(=O)C2CC2)sc2nc(-c3cccs3)cc(C(F)(F)F)c12	120.0*[activator]	109.0	116.0	117.0	110.0	103.0
